The values that follow come from article PMC7819943, “Rice protein-binding microarrays: a tool to detect cis-acting elements near promoter regions in rice”.

In all, about 39,000 sequences were measured (“fluorescence intensity (a.u.)”: median about 4,300, highest 2% from about 39,000 on). The sample holds the highest values, similar sequences and a random draw of the others, so the mix is not that of the screen.

The assay addresses T1, OsSMF1 (Oryza sativa, UniProt Q6ZLB0 1-436).
T1 sequence: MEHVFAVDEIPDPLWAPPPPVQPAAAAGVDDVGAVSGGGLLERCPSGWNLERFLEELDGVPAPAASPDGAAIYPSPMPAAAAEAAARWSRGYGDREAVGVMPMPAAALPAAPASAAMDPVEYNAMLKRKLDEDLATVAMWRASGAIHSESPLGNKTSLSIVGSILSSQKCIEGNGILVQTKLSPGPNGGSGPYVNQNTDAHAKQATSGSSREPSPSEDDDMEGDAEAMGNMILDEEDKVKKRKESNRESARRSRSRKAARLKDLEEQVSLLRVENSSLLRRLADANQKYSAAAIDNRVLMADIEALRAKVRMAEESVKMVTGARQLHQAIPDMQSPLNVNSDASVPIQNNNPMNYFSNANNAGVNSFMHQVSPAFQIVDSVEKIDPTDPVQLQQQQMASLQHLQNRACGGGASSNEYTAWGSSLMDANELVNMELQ
Description: protein-binding microarray (RPBM); PBS, 2% BSA, 51.3 ng/ul salmon testes DNA, 50 uM zinc acetate, 200 nM TF, 25 C, 1 h; high values mean tight binding. As to conditions: protein: recombinant; tags: N-terminal polyhistidine and DsRed monomer fusion (pET32a); chain copies: 2; label: CyDye5-dUTP incorporated in the synthesized complementary strand; 3' TTTTT single-stranded linker to array surface; dsDNA, one strand shown. The method in brief: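 The binding signal is fluorescence intensity per array feature (arbitrary units). Readings came from an Axon 4000B scanner after a washed, 2% BSA-blocked, double-stranded custom Agilent array had been incubated for 1 h at 25 °C with 200 nM protein and 50 µM zinc acetate. The protein was a Ni–NTA-purified transcription factor fused N-terminally to polyhistidine and DsRed, expressed in E. coli BL21-CodonPlus.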
In the case of “TACGAATTATGTAATTTGTTTTGTTATTAGTGTACATCTACGGAGTCACCTAGTGCAG”, the binding signal was 4070 fluorescence intensity (a.u.). As for “ATAAGTACGAATACTAAGTACGTGTGTGTTTGGAGGGTGTCGGAGTCACCTAGTGCAG”, the figure is 4340 fluorescence intensity (a.u.). In the case of “CTTACCATCTCCCCAAGCGGGAGAGTGGACGTCATAATTTCGGAGTCACCTAGTGCAG”, the binding signal was 45700 fluorescence intensity (a.u.). Under “TGTATGTCGGGTTGTCGATGATCAAGCCAGTGACACGCTTCGGAGTCACCTAGTGCAG” stands 4000 fluorescence intensity (a.u.); under “GAGCAGAAAGACGCGGCTTCTCGAGAGTTCCAAGTTCCAACGGAGTCACCTAGTGCAG”, 45200 fluorescence intensity (a.u.); under “TGTGGTGTGTGTGTGGCTGAAACCGCGAGGCCGCCGCGAGCGGAGTCACCTAGTGCAG”, 3440 fluorescence intensity (a.u.).

“AAGAGTCGGGTTGTGCTGACCCAAAAGCACGACAGCCCATCGGAGTCACCTAGTGCAG”: the binding signal was 3250 fluorescence intensity (a.u.). Under “CATCATGTCCTATCTGAACTGTTACAACCACGACGTAGTACGGAGTCACCTAGTGCAG” stands 3320 fluorescence intensity (a.u.); under “CACTGCCCATTCGCCACGTCCCCTAACGCTCCAGGTTTATCGGAGTCACCTAGTGCAG”, 11800 fluorescence intensity (a.u.). As for “AGCTTCGGTTTTCTTACTCAGCACAACGGGGTGGTGGCGCCGGAGTCACCTAGTGCAG”, the figure is 5360 fluorescence intensity (a.u.); as for “TACCACTATCGGAAGTTTTGGTTGTGACGTCCACAATTCCCGGAGTCACCTAGTGCAG”, 3760 fluorescence intensity (a.u.); as for “TTATTATTAGTAAATATGTAGTTTTACGATATTTAGTCTTCGGAGTCACCTAGTGCAG”, 44400 fluorescence intensity (a.u.). Under “TTAATTCTAATGCCACTTAAGCGCAACGTCAACACCACGTCGGAGTCACCTAGTGCAG” stands 18200 fluorescence intensity (a.u.); under “TCTTCTGAATGCTCACAATGACGCCATCCTCATCAGCCGCCGGAGTCACCTAGTGCAG”, 4480 fluorescence intensity (a.u.). As for “AAAATTCGAATCAGGCGGAGCCACCTCACCTCGCCGCGGCCGGAGTCACCTAGTGCAG”, the binding signal was 5020 fluorescence intensity (a.u.). Under “ACCTCCGGCCCACGGACGCGACGCGCTTACACACATGGCCCGGAGTCACCTAGTGCAG” stands 3580 fluorescence intensity (a.u.). As to “GATCGACGGCGACGCCCCTGGAAGGAGCGGAATAGACCACCGGAGTCACCTAGTGCAG”, the binding signal is 46700 fluorescence intensity (a.u.). As for “GAGGACAGATCAAATGATTTTAATGACGAAACATGTGCTTCGGAGTCACCTAGTGCAG”, the figure is 4096 fluorescence intensity (a.u.); as for “GTTTTGTGATTTGGTACATGTGGTAGCATTCACCAAATGTCGGAGTCACCTAGTGCAG”, 39600 fluorescence intensity (a.u.). As for “CATCTCCATTCTTTCATCCTCATCTCTAATGGAGAATTTCCGGAGTCACCTAGTGCAG”, the figure is 3920 fluorescence intensity (a.u.); as for “TAAACATATATGCATGGATGATGTCATGGAAACATGGATTCGGAGTCACCTAGTGCAG”, 4690 fluorescence intensity (a.u.); as for “ATGTCGTAGCTTTTAATTATATACTACTATAAATTTGATTCGGAGTCACCTAGTGCAG”, 43700 fluorescence intensity (a.u.).

As to “ATCTGCTTTGTGAGGCACATGAAGCTGGAGATATCTGTCACGGAGTCACCTAGTGCAG”, the binding signal is 4740 fluorescence intensity (a.u.).

As for “TGATCAATCAAGAAGACGATCGTGCCGATATCATGGCACCCGGAGTCACCTAGTGCAG”, the binding signal is 3940 fluorescence intensity (a.u.).

Take “TGTAGTGTTACAGTATGCCACGTCATCATGCTACGCTATTCGGAGTCACCTAGTGCAG”: the binding signal is 43900 fluorescence intensity (a.u.). Under “TATATATATATATATATATAAAGTGTATGACATGTGATCACGGAGTCACCTAGTGCAG” stands 3970 fluorescence intensity (a.u.). Under “GTAGCGGCTGCGGCGCTCCAGCTCCTCGGAGGCCCGGTCCCGGAGTCACCTAGTGCAG” stands 3790 fluorescence intensity (a.u.).

In the case of “GTGCCTGCTCGATCGAGTCGTGGCGGCGGCGGAGTCAACTCGGAGTCACCTAGTGCAG”, the binding signal was 3370 fluorescence intensity (a.u.). Under “CGGAAAAGAAAGCCATGGAAGAAATGACGCAAGCAGCGGACGGAGTCACCTAGTGCAG” stands 4230 fluorescence intensity (a.u.); under “ACTAAGCTGCCACGTGGATGCCACGTCAGCGAAAACCACCCGGAGTCACCTAGTGCAG”, 61800 fluorescence intensity (a.u.); under “GATTGTTGGTAGCTAGGTAGCTGTGGCCAAGAAAGTGAGACGGAGTCACCTAGTGCAG”, 3810 fluorescence intensity (a.u.).

On to “GCCGCGCCGCGCCGTGGCGTGGCGTGGCGTGGCGCGGCCACGGAGTCACCTAGTGCAG”, for which the binding signal was 6530 fluorescence intensity (a.u.). Consider “GTCCGATCGGACGCACCACGCATCCTAGCCGTCCACGCCACGGAGTCACCTAGTGCAG”, for which the binding signal is 3180 fluorescence intensity (a.u.). Under “CAGACGGATTATGTAATTTGTTTTATTATTAATTAGTCTACGGAGTCACCTAGTGCAG” stands 3890 fluorescence intensity (a.u.); under “ACCCGCGCGCCGGCCGCGTCATCGACGACATCGTGCGTACCGGAGTCACCTAGTGCAG”, 3920 fluorescence intensity (a.u.); under “GCGGCGCCTCCGGGAAGCGCGGCGCCGCGTCCTCCTCCTCCGGAGTCACCTAGTGCAG”, 3170 fluorescence intensity (a.u.). Under “CCTCCTGTCAGACTGTCGTCAGTGTCACACTGTCACTGTCCGGAGTCACCTAGTGCAG” stands 6520 fluorescence intensity (a.u.); under “AAAATTATGTTGTCATTTTAATATATTTGAATAATACATTCGGAGTCACCTAGTGCAG”, 3560 fluorescence intensity (a.u.); under “ATCACGTGATTAAAACAGTAATTATCGAGCACGGAAGGAACGGAGTCACCTAGTGCAG”, 40600 fluorescence intensity (a.u.). Under “CCAATATATAATTGCCACGTCATCGCCGCGTCAATGCCACCGGAGTCACCTAGTGCAG” stands 28100 fluorescence intensity (a.u.); under “CGCCATGGGCGAGGCGGTGAAGGGGCCAGTGGTGGTGACGCGGAGTCACCTAGTGCAG”, 4250 fluorescence intensity (a.u.). Consider “TAGTAGATAGCTTTGCTCTCTCTCTTCATTTAATATATTCCGGAGTCACCTAGTGCAG”, for which the binding signal was 4540 fluorescence intensity (a.u.).
